High-throughput results deposited in PubChem BioAssay by National Center for Advancing Translational Sciences (NCATS).
Shown are actives, neighbours in structure and some others; about 6.2% of the full set was active somewhere.
ATXN viability: cell viability loss in ATXN counter-screen; actives 0.49% (n = 400,000); Potency, µM (top dose mostly 56.7 µM), most hits filed as cytotoxic; S2 cells (HEK-293 line with an ATXN2-luciferase reporter) viability, CellTiter-Fluor protease fluorescence, 24 h; note: nearly all actives have a fitted effect of over 40% in size
KB-3-1 cytotox: kills parental KB-3-1 adenocarcinoma cells; Potency, µM (highest dose often 46.1 µM), actives largely listed as cytotoxic; actives 1.4% (n = 400,000); AID 1347075; KB-3-1 viability, CellTiter-Glo ATP luminescence, 72 h; note: % is set by controls: 0 for no effect and ±100 for the full control effect; nearly all actives have a fitted effect of over 60% in size
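Using CellTiter-Glo luminescence, growth of non-resistant KB-3-1 adenocarcinoma cells is assessed 72 h after pin-tool compound addition at 37 °C. Normalized responses across the concentration series yield fitted curves.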
HT1080 IDH1KD tx: HT-1080 IDH1 knockdown cell toxicity (counter line); Potency, µM (titrated, usually from 46.1 µM), without a hit: at the top dose activity, negative = toxicity, most hits filed as cytotoxic; HT-1080 IDH1 knockdown viability, ATP luminescence, 48 h; actives 2% (n = 360,000);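 note: 0% = DMSO wells and -100% = cell-free medium wells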
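Using the IDH1-knockdown HT-1080 line run in the same batch and compound series as the NT line, viability after 48 h at 37 °C was determined by CellTiter-Glo luminescence and expressed as % activity.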
ATXN2 expr inh: inhibitors of ATXN2 expression; actives 0.72% (n = 360,000); AID 1745845; Potency, µM (top dose mostly 57 µM), for inactives: at the top dose activity change, negative = inhibition, hits mostly inhibitors; HEK-293 ATXN2-luciferase reporter, luminescence, 24 h; note: % is set by controls: 0 for no effect and ±100 for the full control effect; nearly all actives have a fitted effect of over 55% in size
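qHTS (up to 57 uM final) was run with 24 h compound exposure of reporter cells at 37 °C. Each well was multiplexed: SteadyGlo luminescence measured ATXN2-luciferase expression after a fluorogenic Gly-Phe-AFC viability readout (25 uM final).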
HT1080NT lethal: kills 2HG-producing HT-1080-NT fibrosarcoma cells; HT-1080-NT fibrosarcoma viability, CellTiter-Glo ATP luminescence, 48 h; Potency, µM (top dose mostly 46.1 µM), for inactives: at the top dose activity, negative = less viability, actives largely listed as cytotoxic; actives 1.6% (n = 360,000); AID 686970;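 note: NT is the 2HG producing partner of a matched IDH1 knockdown line; 0% = DMSO-treated cells and -100% = media-only wells without cells; nearly all actives have a fitted effect of over 55% in size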
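HT-1080-NT fibrosarcoma cells (2HG-overproducing), 750 cells/well in RPMI with 5% FBS, dosed after 2 h and incubated 48 h at 37C. CellTiter-Glo luminescence normalized to DMSO and no-cell wells; concentration-response curves fitted and classed.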
KB-V1 cytotox: KB-V1 MDR subline cytotoxicity | KB-V1 MDR cells viability, CellTiter-Glo, 72 h | Potency, µM (doses to about 46.1 µM), hits mostly cytotoxic | actives 3.4% (n = 400,000) | AID 1347076; note: % is set by controls: 0 for no effect and ±100 for the full control effect; nearly all actives have a fitted effect of over 60% in size
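KB-V1 MDR subline cells in DMEM (phenol-red free, 10% FBS) exposed to compounds in qHTS concentration series for 72 h at 37 degrees C. Viability read by CellTiter-Glo luminescence; concentration-effect curves fitted after normalization and correction.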
An asterisk follows results filed as active; i = inactive; u = inconclusive; x = not tested or not shown; [ ] = remark or other dose. Calls come from the whole dose curve; as a rule, active = well fitted curve in the direction sought with a large enough effect; inconclusive = small, poorly fitted or top-dose-only effect, or another doubt; inactive = no such curve, though single readings can be large; an effect the other way counts as inactive or inconclusive. Potency is the fitted concentration of half-maximal effect.

SMILES	ATXN viability	KB-3-1 cytotox	HT1080 IDH1KD tx	ATXN2 expr inh	HT1080NT lethal	KB-V1 cytotox
CCN(CC)CCNC(=O)c1ccc(NS(C)(=O)=O)cc1	i	x	x	x	x	x
CC(=O)Nc1nc(-c2ccc3c(c2)OCO3)cs1	i	i	1%	44%	9%	i
CC(=O)OCCSc1c(-c2ccccc2)c2cc(Cl)ccc2[nH]c1=O	i	i	-2%	4%	-1%	23µM*
Nc1ccc(-c2nc3c(Cl)cc(N)cc3[nH]2)cc1	i	i	-13%	10µM*	2%	i
O=C1CCc2cc(S(=O)(=O)Nc3ccc4c(c3)CCC4)ccc2N1	x	i	x	x	x	i
Cc1cc(C)c(NC(=O)CCS(=O)(=O)c2cc3c(cc2Cl)NC(=O)CO3)c(C)c1	i	i	x	-8%	x	i
COc1ccc(-c2cc(NC=O)c3ncc(-c4cccc(C(F)(F)F)c4)n3c2)c(OC)c1	i	u	13µM*	-33%	u	u
CCC(C)c1ccccc1NC(=O)COC(=O)c1ccc(N2CCCC2)c([N+](=O)[O-])c1 (centres undefined)	i	0.0023µM*	-2%	6%	1%	i
OC(CN1c2ccccc2Sc2ccccc21)Cn1nnc2ccccc21 (centres undefined)	u	u	u	-11%	-16%	16µM*
CCOC(=O)c1cc(-c2ccccc2)n(-c2cccc(C(=O)N(C)c3ccc(C)cc3)c2)c1C	x	16µM*	x	x	x	u
CC1(C(=O)NS(=O)(=O)c2cccc(OC(F)F)c2)CCN1C(=O)CC1CCCC1 (centres undefined)	i	i	27%	8%	28%	i
COc1ccc(NC(c2ccc(F)cc2)c2nnc(-c3ccccc3Cl)o2)cc1Cl (centres undefined)	u	i	x	-9%	x	i
O=C1NC(=O)C2(CCC(C3CCCCC3)CC2)N1 (centres undefined)	i	u	7%	2%	10%	4.1µM*
COC(=O)[C@]1(Sc2ccc(OC)cc2)CC(=O)N[C@@H]1c1ccccc1	i	i	-1%	7%	7%	i
CCCc1nc([N+](=O)[O-])c(S(=O)(=O)c2ccccc2)n1CC(C)C	u	u	u	u	-10%	i
Cc1ccc(Nc2sc(C(=O)c3ccccc3)c(N)c2S(=O)(=O)c2ccccc2)cc1Cl	x	i	x	x	x	i
COCCCNCCC(CCC(C)C)c1ccc2c(c1)OCO2 (centres undefined)	i	u	15µM*	u	21µM*	u
COc1ccc(-c2ncncc2-c2csc(C)n2)c(O)c1OC	i	i	1%	0%	0%	i
COc1cc(C(=O)OCC(=O)NCCCc2ccccc2)ccc1OCC(C)C	i	i	10%	4%	17%	i
Nc1ncnc(Nc2ccc(F)cc2)n1	u	i	3%	3%	2%	i
O=S(=O)(c1ccccc1C(F)(F)F)N1CCC(n2cnc3ccccc32)CC1	i	i	-5%	-11%	1%	9.2µM*
COc1ccc(C2c3c(ncn(CCCO)c3=N)Oc3ccc4ccccc4c32)cc1OC (centres undefined)	u	u	23µM*	u	u	i
NC(=S)NN=C1Cc2cccc3cccc1c23	i	1.3µM*	15%	-11%	3%	1.3µM*
Cc1cn([C@H]2C[C@H](F)[C@@H](CO)O2)c(=O)[nH]c1=O	i	x	x	-3%	x	x
Cc1ccc(C)c(NC(=S)NC(NC(=O)OCc2ccccc2)C(Cl)(Cl)Cl)c1 (centres undefined)	i	i	-13%	-2%	-6%	15µM*
SMILES	ATXN viability	KB-3-1 cytotox	HT1080 IDH1KD tx	ATXN2 expr inh	HT1080NT lethal	KB-V1 cytotox
O[C@@H]1C[C@H](c2ccc(Cl)cc2)N(CC2CCCCC2)C[C@H]1n1cc(C2CC2)nn1	i	i	4%	11%	5%	i
O=C(NCC(=O)N1CCN(Cc2ccccc2)CC1)c1ccc(Cl)cc1	i	u	-4%	-34%	17%	i
Cc1ccc(NC(=O)CN(C)C(=O)c2ccc3[nH]c4c(c3c2)CC(C)CC4)cc1 (centres undefined)	i	u	-17%	45%	-17%	15µM*
O=C(NCCc1ccccc1)C(c1cccs1)N(C(=O)CCl)c1ccc(Cl)cc1 (centres undefined)	5µM*	u	1.6µM*	4.5µM*	3.7µM*	u
Cc1nc2c(-c3ccccc3)c(C)nn2c(N)c1-c1ccccc1	i	u	u	113%	u	u
CCCN(CCC)C(=O)c1cc(-c2ccc3c(c2)OCO3)nc2ccccc12	i	i	-29%	-2%	-13%	18µM*
O=[N+]([O-])c1ccc(/C=N/N/C(=N/c2ccccn2)c2ccccn2)cc1	u	i	10µM*	6%	u	u
CC(C)(C)c1ccc(OCCOc2ccc(C(C)(C)C)cc2NC=O)c(NC=O)c1	u	i	15µM*	x	u	u
COc1cc(/C=N/NC(=O)c2nc(-c3ccccc3)n(-c3ccccc3)n2)ccc1O	i	i	7%	4%	-4%	i
Cc1ccn2c(=O)c(C(=O)NCCc3ccccc3)c(O)nc2c1	i	i	x	9%	x	u
O=C(c1ccco1)N1CCN(C(=O)c2ccc(COc3ccc4c(c3)CCC4)o2)CC1	i	i	-15%	3%	-2%	16µM*
Cc1cccc(C)c1NC(=S)N=Nc1c(O)n(C)c2ccc(S(=O)(=O)N3CCOCC3)cc12	i	u	1%	u	8%	3.7µM*
COCCNC(=O)C1(C)CCN(C(=O)c2sccc2C)C1 (centres undefined)	i	i	15%	7%	22%	i
CCc1ccc(CNCc2c(C(=O)O)n(Cc3ccc(C)cc3)c3cc(C)ccc23)cc1	x	18µM*	x	-10%	x	i
CCN(CC(=O)Nc1ccccc1C(F)(F)F)C(=O)c1oc2c(Cl)cccc2c1C	i	i	-9%	-7%	-6%	18µM*
Cc1nn(C)cc1CN(C)C(=O)c1nn2c(c1Br)NC(c1cccs1)CC2C(F)(F)F (centres undefined)	i	i	-16%	-4%	-17%	i
CC(=O)N(CCC1(C(C)C)CCOC(C)(C)C1)Cc1ccco1 (centres undefined)	u	i	-2%	-4%	-3%	12µM*
CCOC(=O)c1c(C)n(-c2ccc(C)cc2)c2ccc(OCC(O)CNCC3CCCO3)cc12 (centres undefined)	u	u	-27%	u	u	u
Cc1ccc(C(=O)Nc2ccccc2C(=O)NCc2ccccc2)cc1	u	i	3%	9%	0%	4.6µM*
